Gal4-VP16 FLuc – Gal4-VP16 reporter inhibition counter-screen; Drosophila S2 Gal4-VP16 UAS-luciferase, luminescence, 20 h; AID 2546; Potency, µM (highest dose often 53.6 µM), without a hit: at the highest dose activity, negative = inhibition, most hits filed as inhibitors; 310,000 tested, 3.5% active;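 further: Gal4-VP16 expression switched on by copper sulfate through the metallothionein promoter; potency means the concentration at half of the fitted maximal effect; nearly all actives have a fitted effect of over 50% in size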
TrxR1 substrate – rat thioredoxin reductase 1 substrate activity; 390,000 tested, 0.01% active; purified TrxR1 substrate turnover, NADPH consumption readout; O89049; Potency, µM (series often up to 114 µM), for the others: top-dose activity change, negative = substrate turnover; AID 588456; further: potency means the concentration at half of the fitted maximal effect; nearly all actives have a fitted effect of over 50% in size
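Rat TrxR1, dispensed at 90 nM, was prereduced with 400 uM NADPH (final) for 5 min at ~22 deg C, then incubated with compound 15 min before 400 uM selenite. A first-read NADPH fluorescence drop versus no-compound background flagged substrates.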
GALK inhibitor – blocks human galactokinase activity. Potency, µM (doses to about 57.5 µM), for the others: at the highest dose activity change, negative = inhibition, usual class: inhibitors. 270,000 tested, 0.007% active. Purified GALK, Kinase-Glo residual ATP luminescence. P51570; further: potency means the concentration at half of the fitted maximal effect
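Compounds were pin-transferred into ATP buffer (35 uM final), then GALK plus galactose (5 nM, 100 uM final) was added. After 1 h at room temperature, Kinase-Glo Plus was added and luminescence read after 10 min.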
rTrxR1 inhibitor – rat TrxR1 inhibition; O89049; recombinant rTrxR1, NADPH fluorescence consumption, selenite substrate; Potency, µM (series often up to 114 µM), without a hit: at the top dose activity change, negative = inhibition, hits mostly inhibitors; 390,000 tested, 1% active; AID 588453; further: potency means the concentration at half of the fitted maximal effect; nearly all actives have a fitted effect of over 65% in size
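Rat TrxR1 (90 nM in the dispensed reagent) was pre-reduced with 400 uM NADPH for 5 min at room temperature, then incubated with compound for 15 min. After 400 uM selenite was added, NADPH fluorescence (Ex 340/Em 450 nm) was followed for 8 min.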
Coupling enz – inhibits coupling enzyme system, counter-screen for aldolase hits; coupling enzyme system counterscreen, AmpLite Red fluorescence; activity change, negative = inhibition, % at 58.2 µM, hits read low; 290,000 tested, 0.67% active; AID 2472; in the data active means activity change below about -30%
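Counterscreen of the coupled detection system alone, without aldolase: glyceraldehyde-3-phosphate coupling enzymes plus AmpLite Red readout. Compounds at 57.5 uM final, 10 min RT preincubation, 20 min RT reaction, fluorescence 525/598 nm.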
RORg inh – ROR gamma (mouse) transcription inhibition | Drosophila S2 Gal4-RORgamma UAS-luciferase reporter, 20 h | 310,000 tested, 5.4% active | Potency, µM (doses to about 53.6 µM), without a hit: at the highest dose activity change, negative = inhibition, most hits filed as inhibitors | P51450; further: potency means the concentration at half of the fitted maximal effect; nearly all actives have a fitted effect of over 60% in size
Target sequence (P51450 whole entry, looked up, the tested form may be a part): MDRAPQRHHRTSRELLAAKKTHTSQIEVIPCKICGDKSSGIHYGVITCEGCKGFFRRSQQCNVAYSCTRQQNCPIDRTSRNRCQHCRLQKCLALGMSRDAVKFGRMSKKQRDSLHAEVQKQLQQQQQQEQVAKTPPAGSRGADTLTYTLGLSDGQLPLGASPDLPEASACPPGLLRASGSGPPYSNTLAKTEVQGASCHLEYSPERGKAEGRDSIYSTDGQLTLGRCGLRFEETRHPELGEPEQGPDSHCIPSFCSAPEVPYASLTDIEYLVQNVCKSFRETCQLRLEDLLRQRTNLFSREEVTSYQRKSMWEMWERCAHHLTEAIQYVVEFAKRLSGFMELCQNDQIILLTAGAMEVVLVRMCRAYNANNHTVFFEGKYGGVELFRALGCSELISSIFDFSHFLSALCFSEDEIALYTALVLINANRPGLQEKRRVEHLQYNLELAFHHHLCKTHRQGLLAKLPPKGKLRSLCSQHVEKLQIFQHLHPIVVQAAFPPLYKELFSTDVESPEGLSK
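Luminescence from a UAS-regulated Photinus luciferase reporter in stably transfected Drosophila Schneider cells is measured; decreased signal marks ROR gamma inhibition. Fusion expression is induced by 700 uM copper sulfate for 20 hr.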
* hit, by the source's call; u = inconclusive; x = no result shown; [ ] = dose if it differs, or a comment. Most compounds without a hit are left out; they make up all but 5.9% or so of the library. Unless noted, the call rests on the fitted dose curve; in most records, active means well fitted curve in the direction sought with a large enough effect; inconclusive means small, poorly fitted or top-dose-only effect, or another doubt; inactive means no such curve, though single readings can be large; an effect the other way counts as inactive or inconclusive. On the % scale 0 is the no-effect control and ±100 the full control effect.

SMILES	Gal4-VP16 FLuc	TrxR1 substrate	GALK inhibitor	rTrxR1 inhibitor	Coupling enz	RORg inh
COc1ccc(COC(=O)c2cccc(S(=O)(=O)N3CCN(C(C)=O)CC3)c2)cc1F	x	2%	x	8%	x	x
COC(=O)C1(C)C=CC2(CCCCC2)N1C(=O)c1ccccc1 (stereo not drawn)	-4%	x	x	x	1	10µM*
COc1cc(CNCCc2ccccc2)cc(Cl)c1OCc1ccccc1	u	-1%	2%	4%	-1	u
COc1ccccc1NC(=O)CC(=O)CSc1nnc(-c2ccc(C)cc2)n1-c1ccccc1	10µM*	-2%	2%	-28%	7	7.1µM*
O=C(NC(=C(Cl)Cl)S(=O)(=O)c1ccc(Cl)cc1)c1ccccc1	u	-14%	x	45µM*	1	u
Cc1oc(/C=N/NC(=O)CN(c2ccccc2Cl)S(C)(=O)=O)cc1Br	-6%	-8%	3%	u	0	22%
O=C(Nc1ccc(NC(=O)C2CC2)nc1)c1ccccn1	7.1µM*	4%	8%	6%	0	-44%
Brc1cc2[nH]cnc2c2ccccc12	-1%	2%	0%	8%	-39*	10%
C/C(=N/NC(N)=S)c1ccccc1[N+](=O)[O-]	u	0%	-2%	-12%	0	7.1µM*
CCCC(=O)NC(c1ccccc1OC)c1ccc2cccnc2c1O (stereo not drawn)	2.2µM*	-6%	2%	10%[57.1 µM]	-1	5µM*
CCN(CCCn1c(=S)[nH]c2ncccc2c1=O)c1ccccc1	4µM*	-6%	-3%	5%	-3	1.4µM*
Oc1ccc(CN2CCN(c3ccccc3)CC2)c2cccnc12	1µM*	2%[57.1 µM]	-5%	u	-2	1.3µM*
O=C(CCN1C(=O)c2ccccc2C1=O)Nc1ccc(-c2nc3ccccc3s2)cc1	-13%	4%	2%	20%[57.1 µM]	0	-3%
COc1ccc(C#Cc2cnc(Cl)c3cncnc23)cc1OC	x	12%	x	-18%	x	x
CCCCn1c(-c2csc3c2CCCC3)n[nH]c1=S	u	2%	-4%	-15%	3	3.5µM*
O=C(Nc1cccc(O)c1)c1cc(-c2ccco2)on1	u	9%	-1%	u	4	13µM*
COc1cccc(NC(=S)N2CCN(Cc3ccccc3)CC2)c1	20µM*	-1%	1%	-18%	0	u
COC(=O)c1ccc(C(=O)OC)c(NC(=S)N2CCCC(C)C2)c1 (stereo not drawn)	7%	17%	x	-2%	0	7.9µM*
CCn1nc(C)c(CNC(=O)c2ccc(OC3CCN(Cc4ccccn4)CC3)cc2)c1C	7.1µM*	-7%	-4%	-27%	x	-15%
CCCCCCCc1ccc(C2NC(=S)NC3=C2C(=O)c2ccccc23)cc1 (stereo not drawn)	u	-5%	1%	1%	-1	5.6µM*
c1cncc(-c2nc(-c3ccco3)cs2)c1	2%	13%[57.1 µM]	1%	35µM*	-4	28%
COc1ccc(-c2n[nH]c(=S)nc2-c2ccc(OC)cc2)cc1	u	-3%	x	-15%	7	7.1µM*
Cc1ccc(SC2CC(=O)N(c3ccc4c(c3)OCCO4)C2=O)cc1 (stereo not drawn)	u	2%	9%	-10%	-1	-84%
CN1c2ccccc2C(O)=C(C(=S)Nc2ccc(F)c(Cl)c2)S1(=O)=O	u	u	-6%	u	9	u
CCn1cc(CNC(=O)C2CCC(=O)N(CCc3cccc(F)c3)C2)cn1 (stereo not drawn)	x	-6%	-2%	-10%	2	x
SMILES	Gal4-VP16 FLuc	TrxR1 substrate	GALK inhibitor	rTrxR1 inhibitor	Coupling enz	RORg inh
COc1ccc(-c2cc(NCc3ccccn3)n3ncnc3n2)cc1	u	17%[57.1 µM]	5%	3%[2.29 µM]	2	2.8µM*
Clc1ccccc1-c1nc(-c2cccnc2)no1	-18%	3%	0%	4%	1	u
Cc1cc(C)c(CSc2ncc(-c3ccc([N+](=O)[O-])cc3)[nH]2)c(C)c1	7.1µM*	-1%[57.1 µM]	-1%	3%[57.1 µM]	-8	10µM*
COC(=O)Cc1nnc(SCC(=O)Nc2ccccc2)c2ccccc12	-11%	-6%	6%	50µM*	x	20%
O=C(Nc1nnc(-c2ccco2)o1)c1cccc(N2C(=O)CCC2=O)c1	4%	-2%[57.1 µM]	-2%	-2%[57.1 µM]	0	-33%
COc1ccc(CCNC(=O)CS(=O)Cc2nc(-c3ccccc3Cl)oc2C)cc1OC (stereo not drawn)	-8%	7%	-1%	27%	x	3%
CCSc1nnc(NC(=O)c2ccc(Br)s2)s1	22%	9%[57.1 µM]	-1%	26%[57.1 µM]	-27	7%
Cc1ccc2nc(-c3ccc(NC(=O)CCN4C(=O)c5ccccc5C4=O)cc3)sc2c1	7.1µM*	162%	0%	35%	-5	5µM*
COc1ccc(/C=N\NC(=O)c2ccc(F)cc2)cc1COc1ccccc1C(N)=O	8%	16%	-4%	22%	x	7%
O=C(NCCc1cccc(Cl)c1)c1ccc(OC2CCN(Cc3ccccn3)CC2)cc1	-19%	7%	x	3%	2	18µM*
O=C(N/N=C/c1ccccc1Cl)c1n[nH]c2c1CCCC2	u	1%	1%	19%	4	2.8µM*
Cc1[nH]c2ccccc2c1C(=O)C(C)OC(=O)c1ccc([N+](=O)[O-])o1 (stereo not drawn)	-23%	2%[57.1 µM]	0%	-4%[57.1 µM]	-7	14µM*
COc1ccc2nc(Cl)c(/C=N/Nc3ccccn3)cc2c1	u	6%[57.1 µM]	0%	27%[57.1 µM]	-2	11µM*
CCOc1cc(-c2ccc(OC(=O)c3ccccc3)c(OC)c2)cc(=O)c2c(C)oc(C)c12	x	-9%	x	-18%	x	x
COc1ccc(C2OC[C@H]3O[C@H](O)[C@H](NC(C)=O)[C@@H](O)[C@@H]3O2)cc1 (stereo partly drawn)	1%	-2%[57.1 µM]	6%	-3%[57.1 µM]	-1	12%
CCc1nn(CC(=O)N2CCN(c3cccc(C)c3C)CC2)c(=O)c2cc3occc3n12	x	2%	x	5%	x	x
Oc1c(Cl)cc(Cl)c2cccnc12	u	-11%	0%	u	-21	0.079µM*
COc1ccc(/C=N/NC(=O)CCn2cnc3ccccc32)cc1	u	-5%[57.1 µM]	-1%	14%[57.1 µM]	4	13µM*
O=C(c1ccc(Cn2c(=O)[nH]c3ccccc3c2=O)cc1)N1CCN(c2ccccn2)CC1	-2%	-7%	-1%	-6%	1	8%
N#C/C(=C1/CCCCCN1)c1nnc2n1CCCCC2	6%	10%	0%	25%	0	-2%
COc1ccc2nc(NC(=O)CN(c3ccc(C)cc3)S(=O)(=O)c3c(C)nn(C)c3C)sc2c1	18µM*	-9%	2%	-5%	0	0%
CCC(Oc1ccccc1F)C(=O)Nc1cc(-c2ccccc2)no1 (stereo not drawn)	x	-8%	x	13%	x	x

Bioassay records deposited in PubChem BioAssay by National Center for Advancing Translational Sciences (NCATS).
